We go through 6 compounds from ChEMBL document CHEMBL1961873, “Compounds: GSK PKIS; Assays: Nanosyn kinase panel” (2012).

By inhibition is commonly meant the change of the read-out against control, counted positive when it falls.

The test system of experiment [1] is Tyrosine-protein kinase ABL1 (Homo sapiens), P00519 [T315I]. Particulars: at 1 µM.
Experiment [2] relates to Tyrosine-protein kinase ABL1 (Homo sapiens), P00519 [Y253F]. Particulars: at 0.1 µM.
Experiment [3] shares this test system. Particulars: at 1 µM.
For experiment [4], the target named is Tyrosine-protein kinase ABL1 (Homo sapiens) (UniProt P00519). To be noted: at 0.1 µM.
Experiment [5] shares this target. Particulars: at 1 µM.
The target of experiment [6] is ALK tyrosine kinase receptor (Homo sapiens) (UniProt Q9UM73). Particulars: at 0.1 µM.
For experiment [7] the target is unchanged. To be noted: at 1 µM.
For experiment [8], the target named is Tyrosine-protein kinase ABL2 (Homo sapiens) (UniProt P42684). To be noted: at 0.1 µM.
Experiment [9] shares this target. To be noted: at 1 µM.
The target of experiment [10] is Tyrosine-protein kinase receptor UFO (Homo sapiens) (UniProt P30530). To be noted: at 0.1 µM.
Experiment [11] shares this target. Particulars: at 1 µM.
Experiment [12] deals with Tyrosine-protein kinase Blk (Homo sapiens) (UniProt P51451). Particulars: at 0.1 µM.
Experiment [13] shares this target. To be noted: at 1 µM.
Experiment [14] has as its target T1, Cytoplasmic tyrosine-protein kinase BMX (Homo sapiens) (UniProt P51813).
T1 sequence (whole entry): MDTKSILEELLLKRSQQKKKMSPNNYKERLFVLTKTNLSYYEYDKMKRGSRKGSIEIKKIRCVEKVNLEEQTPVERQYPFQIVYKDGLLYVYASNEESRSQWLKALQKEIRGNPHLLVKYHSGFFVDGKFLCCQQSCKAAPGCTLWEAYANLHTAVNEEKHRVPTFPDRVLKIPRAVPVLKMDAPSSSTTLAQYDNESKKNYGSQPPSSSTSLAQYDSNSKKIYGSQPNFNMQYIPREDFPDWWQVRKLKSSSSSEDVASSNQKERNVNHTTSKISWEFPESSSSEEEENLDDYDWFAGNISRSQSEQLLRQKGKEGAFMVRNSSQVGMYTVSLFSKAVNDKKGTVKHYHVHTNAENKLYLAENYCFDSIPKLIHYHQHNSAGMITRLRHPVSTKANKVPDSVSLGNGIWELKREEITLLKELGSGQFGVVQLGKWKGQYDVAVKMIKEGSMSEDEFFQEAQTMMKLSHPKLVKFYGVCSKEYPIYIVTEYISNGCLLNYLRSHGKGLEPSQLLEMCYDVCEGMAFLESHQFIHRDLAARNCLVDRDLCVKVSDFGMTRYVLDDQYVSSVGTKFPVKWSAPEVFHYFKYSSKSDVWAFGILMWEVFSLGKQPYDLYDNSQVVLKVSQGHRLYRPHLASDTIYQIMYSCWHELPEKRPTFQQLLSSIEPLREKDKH
Particulars: at 0.1 µM.

Experiment [15] deals with T1, Cytoplasmic tyrosine-protein kinase BMX (Homo sapiens). Particulars: at 1 µM.
Experiment [16] has as its target Protein-tyrosine kinase 6 (Homo sapiens) (UniProt Q13882). To be noted: at 0.1 µM.
Experiment [17] shares this target. Particulars: at 1 µM.
The target in experiment [18] is Tyrosine-protein kinase BTK (Homo sapiens) (UniProt Q06187). Particulars: at 0.1 µM.
The target is the same in experiment [19]. To be noted: at 1 µM.
For experiment [20], the target named is Tyrosine-protein kinase CSK (Homo sapiens) (UniProt P41240). Particulars: at 0.1 µM.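 Further: value given is the averaged percent inhibition of CSK kinase activity, from the GSK PKIS kinase inhibitor set screening panel.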
Tyrosine-protein kinase CSK (Homo sapiens), sequence (P41240 2-450 limits assumed): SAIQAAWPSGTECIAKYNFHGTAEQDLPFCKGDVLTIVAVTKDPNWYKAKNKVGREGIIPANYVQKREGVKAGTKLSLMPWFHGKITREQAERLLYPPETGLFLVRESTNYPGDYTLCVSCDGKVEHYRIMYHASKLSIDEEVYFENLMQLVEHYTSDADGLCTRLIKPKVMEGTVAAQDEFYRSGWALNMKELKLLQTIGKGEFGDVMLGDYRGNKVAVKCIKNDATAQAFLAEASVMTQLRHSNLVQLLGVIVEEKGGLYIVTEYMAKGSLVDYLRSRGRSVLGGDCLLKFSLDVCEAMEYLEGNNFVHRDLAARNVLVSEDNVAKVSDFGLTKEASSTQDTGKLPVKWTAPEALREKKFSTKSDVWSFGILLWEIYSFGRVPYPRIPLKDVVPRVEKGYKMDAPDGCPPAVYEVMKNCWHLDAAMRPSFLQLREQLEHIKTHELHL

ALK tyrosine kinase receptor (Homo sapiens), sequence (Q9UM73 19-1620 limits assumed): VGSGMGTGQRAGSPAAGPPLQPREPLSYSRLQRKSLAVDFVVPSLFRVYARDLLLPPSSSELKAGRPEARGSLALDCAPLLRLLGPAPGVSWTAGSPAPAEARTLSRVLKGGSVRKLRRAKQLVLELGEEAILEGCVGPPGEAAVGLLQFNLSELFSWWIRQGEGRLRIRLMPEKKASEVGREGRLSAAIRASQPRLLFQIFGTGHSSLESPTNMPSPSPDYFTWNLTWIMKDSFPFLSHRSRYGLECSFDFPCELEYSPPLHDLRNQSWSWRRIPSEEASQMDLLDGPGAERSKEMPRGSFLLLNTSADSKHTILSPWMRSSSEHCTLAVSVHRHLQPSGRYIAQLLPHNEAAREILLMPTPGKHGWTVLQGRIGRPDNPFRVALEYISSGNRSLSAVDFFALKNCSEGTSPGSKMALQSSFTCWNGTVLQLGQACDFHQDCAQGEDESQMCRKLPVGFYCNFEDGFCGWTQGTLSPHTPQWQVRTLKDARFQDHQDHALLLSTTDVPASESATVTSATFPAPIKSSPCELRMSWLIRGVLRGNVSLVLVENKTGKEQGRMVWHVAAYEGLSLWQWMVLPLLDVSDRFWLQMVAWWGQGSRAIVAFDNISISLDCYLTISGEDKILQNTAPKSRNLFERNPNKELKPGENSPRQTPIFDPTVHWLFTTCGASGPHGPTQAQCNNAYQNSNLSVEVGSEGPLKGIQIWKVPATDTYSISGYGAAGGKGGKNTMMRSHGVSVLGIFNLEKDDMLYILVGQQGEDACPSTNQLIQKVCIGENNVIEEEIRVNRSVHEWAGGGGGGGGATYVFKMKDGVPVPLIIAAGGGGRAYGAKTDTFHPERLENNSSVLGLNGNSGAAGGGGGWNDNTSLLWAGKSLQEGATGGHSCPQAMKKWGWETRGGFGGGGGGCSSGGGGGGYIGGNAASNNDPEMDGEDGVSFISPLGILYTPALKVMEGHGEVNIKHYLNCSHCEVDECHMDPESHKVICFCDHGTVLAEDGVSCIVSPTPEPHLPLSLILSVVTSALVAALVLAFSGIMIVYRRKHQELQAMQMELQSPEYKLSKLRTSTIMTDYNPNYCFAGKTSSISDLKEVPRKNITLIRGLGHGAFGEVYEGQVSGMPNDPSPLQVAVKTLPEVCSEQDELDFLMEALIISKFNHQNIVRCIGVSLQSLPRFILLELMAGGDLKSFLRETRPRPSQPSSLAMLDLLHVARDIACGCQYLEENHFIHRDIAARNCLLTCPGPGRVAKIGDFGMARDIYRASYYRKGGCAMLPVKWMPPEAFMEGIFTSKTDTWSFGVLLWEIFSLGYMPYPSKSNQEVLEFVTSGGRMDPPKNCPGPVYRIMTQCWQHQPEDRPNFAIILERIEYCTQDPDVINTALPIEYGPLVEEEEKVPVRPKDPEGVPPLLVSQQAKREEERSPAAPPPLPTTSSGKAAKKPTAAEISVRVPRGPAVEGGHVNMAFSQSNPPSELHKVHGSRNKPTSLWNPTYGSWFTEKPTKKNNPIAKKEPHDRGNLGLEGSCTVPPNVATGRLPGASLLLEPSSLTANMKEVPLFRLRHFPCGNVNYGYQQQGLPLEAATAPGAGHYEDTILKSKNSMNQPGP
Tyrosine-protein kinase Blk (Homo sapiens), sequence (P51451 2-505 limits assumed): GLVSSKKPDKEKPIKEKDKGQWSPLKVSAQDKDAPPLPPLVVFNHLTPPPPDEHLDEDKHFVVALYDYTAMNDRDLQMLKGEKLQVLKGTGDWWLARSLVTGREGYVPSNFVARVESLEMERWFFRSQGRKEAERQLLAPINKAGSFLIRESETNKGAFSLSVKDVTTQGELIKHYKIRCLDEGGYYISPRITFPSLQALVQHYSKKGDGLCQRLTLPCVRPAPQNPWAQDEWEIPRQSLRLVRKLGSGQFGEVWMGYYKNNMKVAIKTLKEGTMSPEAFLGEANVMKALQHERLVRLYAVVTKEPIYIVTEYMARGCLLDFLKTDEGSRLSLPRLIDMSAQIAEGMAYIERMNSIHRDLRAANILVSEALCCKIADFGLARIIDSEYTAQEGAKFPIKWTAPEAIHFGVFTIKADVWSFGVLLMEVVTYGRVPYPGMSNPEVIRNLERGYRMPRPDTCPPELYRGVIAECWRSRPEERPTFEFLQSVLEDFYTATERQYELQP
Protein-tyrosine kinase 6 (Homo sapiens), sequence (Q13882 whole entry, looked up): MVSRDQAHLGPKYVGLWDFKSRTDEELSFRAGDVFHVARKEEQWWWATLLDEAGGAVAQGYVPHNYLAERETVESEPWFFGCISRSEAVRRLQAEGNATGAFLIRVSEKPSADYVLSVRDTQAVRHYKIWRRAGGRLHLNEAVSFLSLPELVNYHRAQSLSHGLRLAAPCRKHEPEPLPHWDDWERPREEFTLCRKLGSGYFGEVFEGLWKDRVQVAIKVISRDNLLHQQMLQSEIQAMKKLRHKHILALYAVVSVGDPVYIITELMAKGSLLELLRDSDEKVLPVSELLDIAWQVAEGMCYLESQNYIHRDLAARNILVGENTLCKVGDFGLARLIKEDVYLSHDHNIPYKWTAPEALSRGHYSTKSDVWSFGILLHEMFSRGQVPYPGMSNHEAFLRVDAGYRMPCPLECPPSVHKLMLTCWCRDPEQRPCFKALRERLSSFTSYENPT
Tyrosine-protein kinase ABL2 (Homo sapiens), sequence (P42684 whole entry): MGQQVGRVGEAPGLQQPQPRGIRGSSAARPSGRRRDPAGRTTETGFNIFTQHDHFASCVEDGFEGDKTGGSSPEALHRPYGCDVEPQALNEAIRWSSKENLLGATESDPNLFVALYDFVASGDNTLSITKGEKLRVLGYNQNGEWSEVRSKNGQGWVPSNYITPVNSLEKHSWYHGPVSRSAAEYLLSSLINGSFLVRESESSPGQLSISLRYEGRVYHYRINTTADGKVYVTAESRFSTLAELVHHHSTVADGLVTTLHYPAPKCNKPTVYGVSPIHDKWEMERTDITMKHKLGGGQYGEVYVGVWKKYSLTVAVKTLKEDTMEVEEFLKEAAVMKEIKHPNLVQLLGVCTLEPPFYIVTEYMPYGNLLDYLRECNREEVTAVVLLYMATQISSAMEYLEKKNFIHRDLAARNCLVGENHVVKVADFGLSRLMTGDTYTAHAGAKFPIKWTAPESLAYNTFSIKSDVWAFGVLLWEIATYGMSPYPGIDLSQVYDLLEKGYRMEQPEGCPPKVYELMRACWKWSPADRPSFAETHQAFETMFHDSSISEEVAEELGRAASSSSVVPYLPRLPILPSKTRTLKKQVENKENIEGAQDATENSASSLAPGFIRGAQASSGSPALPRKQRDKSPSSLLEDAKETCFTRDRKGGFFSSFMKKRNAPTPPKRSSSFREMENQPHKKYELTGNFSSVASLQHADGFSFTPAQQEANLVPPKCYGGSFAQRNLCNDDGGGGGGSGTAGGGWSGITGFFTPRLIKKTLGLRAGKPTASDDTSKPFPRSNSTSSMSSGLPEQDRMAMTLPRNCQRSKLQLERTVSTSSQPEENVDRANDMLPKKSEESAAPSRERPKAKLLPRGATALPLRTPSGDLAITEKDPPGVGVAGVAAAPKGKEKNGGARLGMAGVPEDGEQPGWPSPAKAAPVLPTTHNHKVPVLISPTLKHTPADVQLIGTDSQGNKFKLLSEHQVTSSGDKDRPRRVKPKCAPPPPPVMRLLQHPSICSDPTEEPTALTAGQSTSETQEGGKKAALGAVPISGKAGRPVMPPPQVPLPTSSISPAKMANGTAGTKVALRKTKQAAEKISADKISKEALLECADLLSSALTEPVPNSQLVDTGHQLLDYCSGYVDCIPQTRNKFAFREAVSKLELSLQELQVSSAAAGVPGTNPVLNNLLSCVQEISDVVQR
Tyrosine-protein kinase receptor UFO (Homo sapiens), sequence (P30530 whole entry): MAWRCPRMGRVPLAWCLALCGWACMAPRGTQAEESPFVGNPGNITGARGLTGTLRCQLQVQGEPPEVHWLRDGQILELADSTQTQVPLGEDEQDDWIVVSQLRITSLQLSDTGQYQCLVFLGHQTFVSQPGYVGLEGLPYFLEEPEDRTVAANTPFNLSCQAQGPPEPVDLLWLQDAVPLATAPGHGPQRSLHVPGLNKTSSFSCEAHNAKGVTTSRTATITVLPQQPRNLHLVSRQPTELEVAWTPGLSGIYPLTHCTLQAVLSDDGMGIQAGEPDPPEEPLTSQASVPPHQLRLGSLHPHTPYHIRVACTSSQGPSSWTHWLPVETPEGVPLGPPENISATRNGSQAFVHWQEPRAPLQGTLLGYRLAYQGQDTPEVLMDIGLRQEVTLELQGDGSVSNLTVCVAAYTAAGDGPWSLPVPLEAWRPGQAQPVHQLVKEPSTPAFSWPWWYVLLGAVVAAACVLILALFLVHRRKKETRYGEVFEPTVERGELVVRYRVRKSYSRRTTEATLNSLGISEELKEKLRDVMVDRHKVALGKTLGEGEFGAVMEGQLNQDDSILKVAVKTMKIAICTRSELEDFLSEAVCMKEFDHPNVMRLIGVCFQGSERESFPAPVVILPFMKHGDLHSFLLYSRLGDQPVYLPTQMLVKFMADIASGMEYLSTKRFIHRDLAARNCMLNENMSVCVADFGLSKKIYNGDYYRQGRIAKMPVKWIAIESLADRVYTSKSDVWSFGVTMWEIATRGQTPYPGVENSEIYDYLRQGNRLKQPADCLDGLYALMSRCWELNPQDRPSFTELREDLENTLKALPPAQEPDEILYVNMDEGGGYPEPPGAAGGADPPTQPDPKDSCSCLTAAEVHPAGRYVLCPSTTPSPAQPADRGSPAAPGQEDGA

`[O-][S+]1CCN(Cc2ccc(-c3ccc4ncnc(Nc5ccc(OCc6ccccc6)c(Cl)c5)c4c3)o2)CC1`: the inhibition amounted to 1.03% in [1]; 0.95% in experiment [2]; 2.06% in [3]; 2.3% in [4]; 4.26% in experiment [5]; 2.04% in [6]. The inhibition is 8.58% in experiment [7]; 1.82% in [8]; 3.39% in experiment [9]; -2.39% in [10]; 0.46% in experiment [11]; -0.34% in experiment [12]. The inhibition in experiment [13] was 6.7%; in experiment [14], 0.31%; in experiment [15] it was 2.05%; in [16], 0.38%; in [17] it was 11%; in experiment [18], -1.44%. Also, the results for the inhibition in experiment [19] and in [20] were -0.83% and -0.03%, respectively.

On to `CCn1c(-c2nonc2N)nc2ccc(F)cc21`, for which the inhibition amounted to 5.94% in [1]; 2.99% in [2]; 6.49% in experiment [3]; 3.48% in experiment [4]; 3.51% in experiment [5]; 5.2% in [6]. The inhibition is 5.27% in experiment [7]; 3.97% in [8]; 6.07% in [9]; -7.61% in experiment [10]; -5.29% in experiment [11]; 3.96% in experiment [12]. In addition, the inhibition is 4.5% in experiment [13]; 5.08% in experiment [14]; 6.05% in [15]; 4.83% in [16]; 8.38% in [17]; 0.19% in experiment [18]. In addition, the inhibition in [19] was -0.49%; in experiment [20], 5.53%.

Turning to `NC(=O)c1cccc(Nc2nccc(Nc3cccc(F)c3)n2)c1`, the inhibition stood at 17.1% in experiment [1]; 12.8% in [2]; 63.8% in experiment [3]; 11.6% in [4]; 55.6% in experiment [5]; 0.23% in experiment [6]. Further, the inhibition in experiment [7] was 10.1%; in experiment [8], 11.5%; in experiment [9], 51.9%; in [10], -1.82%; in experiment [11], -2.93%; in experiment [12], 0.38%. For the same compound, the inhibition stood at 13.8% in experiment [13]; 4.88% in experiment [14]; 37.9% in [15]; 4.3% in experiment [16]; 36.2% in [17]; 0.63% in experiment [18]. Also, the inhibition turned out to be 7.3% in experiment [19] and 0.49% in experiment [20].

Turning to `O=C1Nc2ccc(-c3cccnc3)cc2C1=Cc1cc(Br)c(O)c(Br)c1`, the inhibition in [1] was found to be 2.94%; in experiment [2] it was 5.16%; in [3], 7.7%; in experiment [4] it was 3.97%; in experiment [5], 8.78%; in [6] it was 4.13%. For the same compound, the inhibition is 9.22% in experiment [7]; 3.5% in experiment [8]; 5.72% in [9]; -3.55% in [10]; -2.44% in [11]; 2.77% in [12]. Besides, the inhibition in [13] is 10.8%; in experiment [14] it was -2.3%; in experiment [15] it was 4.31%; in [16], 4.36%; in [17], 10.7%; in [18] it was 0.22%. For the same compound, the inhibition in [19] was 1.61%; in experiment [20], 4.14%.

As to `CN1CCN(C(=O)c2ccc(NC(=O)Nc3ccc(N(C)c4ccnc(Nc5ccc(CS(C)(=O)=O)cc5)n4)cc3)cc2)CC1`, the inhibition was found to be 61.5% in experiment [1]; 8.21% in experiment [2]; 48.1% in experiment [3]; 9.79% in [4]; 43.9% in [5]; 1.71% in [6]. Moreover, the inhibition is 10.3% in experiment [7]; 21.9% in experiment [8]; 56.5% in [9]; -3.75% in experiment [10]; 11.9% in [11]; 2.76% in experiment [12]. The inhibition in experiment [13] was 24.4%; in experiment [14], 19.1%; in [15] it was 68%; in experiment [16], -1.96%; in [17], 13.5%; in experiment [18] it was 1.59%. The figures for the inhibition in experiment [19] and in experiment [20] were 16% and -1.19%, respectively.

As to `CS(=O)(=O)CCNCc1nc(-c2ccc3ncnc(Nc4ccc(OCc5cccc(C(F)(F)F)c5)cc4)c3c2)cs1`, the inhibition came to 1.2% in experiment [1]; 1.32% in experiment [2]; 0.85% in experiment [3]; 3.97% in [4]; 6.56% in experiment [5]; 2.68% in experiment [6]. Moreover, the inhibition in experiment [7] is 6.49%; in [8] it was 1.49%; in [9], 4.56%; in experiment [10] it was -5.39%; in experiment [11], -2.54%; in experiment [12], 1.22%. Also, the inhibition in [13] is 4.48%; in experiment [14], 3.48%; in experiment [15], 5.73%; in experiment [16], -0.74%; in [17] it was 1.75%; in experiment [18], 0.43%. The inhibition in experiment [19] was determined as 1.66%; in [20], 3.59%.
